Dicer processing = inhibitors of human Dicer processing of pre-microRNA | Q9UPY3 | cat-ELCCA pre-miR-21 Dicer processing, chemiluminescence; stronger effect = higher value | z-score at 25 µM | 47,000 tested, 6% active; in the data active = z-score above about 3, passing the limit was not always enough;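 also: plate controls were vehicle for no effect and no enzyme for full effect; higher signal means more uncleaved substrate so more Dicer inhibition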
Active calls of the source: *. Shown is part of a subset that was picked to be rich in hits.

SMILES	Dicer processing
O=C(NCc1ccc(Cl)c(Cl)c1)c1c(C(F)(F)F)ccnc1Oc1ccccc1	0.42
Cc1sc(NCc2ccccc2O)nc1-c1ccccc1	-0.14
Cc1ccc2nc(C3CCCCC3)cc(C(=O)O)c2c1	8.6
O=C1CC2(CCCC2)C(=O)N1CCNc1nccc(C(F)(F)F)n1	-1.4
COc1ccc(C2N(S(=O)(=O)c3ccccc3)CCN2S(=O)(=O)c2ccccc2)cc1	-1.7
N#C/C(=N\OC(=O)c1ccc(Cl)cc1)S(=O)(=O)c1ccc(Cl)cc1	-3.8
Cc1cc(=O)n2[nH]c(-c3cccs3)cc2n1	-0.3
Cc1ccc(C2Sc3ccccc3N=C3c4ccccc4OCC32)cc1 (centres undefined)	-2.9
Cc1ccc(C2=NN3C(C2)c2ccccc2OC3c2ccc(F)cc2)o1 (centres undefined)	2.1
Cc1ccc(C2NC(=S)NC3=C2C(=O)c2ccccc23)cc1 (centres undefined)	-1.5
COC(=O)c1cc(S(=O)(=O)NCc2ccc3c(c2)CCO3)oc1C	0.04
Cc1ccc(C2C(C#N)=C(SCC(=O)Nc3ccc(Br)cc3)NC3=C2C(=O)CCC3)o1 (centres undefined)	-0.81
CCn1c(C(=O)OC)cc(=O)c2cc(OC)ccc21	-1.1
Cc1cc(C)c2c(n1)sc1c(=O)n(/N=C/c3ccc(Cl)cc3)c(C)nc12	2.7
CCCCc1nc2sc3c(NCCO)ncnc3c2c2c1COC(C)(C)C2	-0.52
O=C1NC(c2ccccc2Cl)Nc2sc3c(c21)CCCC3 (centres undefined)	5.9*
CCOc1cc(C2Nc3ccccc3-c3nnc(SC)nc3O2)ccc1O (centres undefined)	5*
O=C(NCc1ccccc1)c1nn2c(c1Br)NC(c1ccccc1)CC2C(F)(F)F (centres undefined)	5.2*
CC1CC(NC(=S)Nc2ccc(I)cc2F)CC(C)(C)C1 (centres undefined)	1
CN1C(=O)c2cccc3c(S(=O)(=O)NCC(=O)O)ccc1c23	3.1*
O=C(O)CCCNc1n[nH]c(=O)[nH]c1=O	2.4
COC(=O)C1=C(C)NC2=C(C(=O)CC(C)(C)C2)C1c1ccc(C)o1 (centres undefined)	0.42
Cc1cc(Cc2ccc(C(F)(F)F)cc2)c(=O)[nH]n1	3.1*
CN=C(N)NCCC[C@H](N)C(=O)O	0.12
O=C1CCCC(OC(=O)c2ccccc2Cl)=C1Cl	6.9
SMILES	Dicer processing
CCOC(=O)/C(N=Nc1ccc(C)cc1C)=C(\C)O	2.3
O=C(O[C@@H]1CSSC[C@H]1OC(=O)c1ccccc1)c1ccccc1	-0.84
O=[N+]([O-])c1cc(Cl)ccc1Sc1ccccn1	0.16
c1ccc(-c2csc(Cc3c[nH]c4ccccc34)n2)cc1	1.2
CSc1c(C#N)c(N)nc2sc(C(=O)c3ccc(OC(F)F)cc3)c(N)c12	-3.4
COc1cccc(NC(=O)C(=O)c2cc(Br)ccc2NC(C)=O)c1	0.52
CC(Cc1c[nH]c2ccccc12)C(=O)O (centres undefined)	5*
CCNc1nc(SCc2ccc([N+](=O)[O-])cc2)nc2nc(N(CC)CC)ncc12	0.13
O=C(COc1cc(Cl)c(Cl)cc1Cl)Nc1cccc(C(F)(F)F)c1	-0.4
O=C(Nc1cccc(C(F)(F)F)c1)N1CCN(C2c3ccccc3-c3ccccc32)CC1	-0.88
Cc1ccc(C(=O)Nc2cc(C#N)c3sc4ccccc4n3c2=O)cc1	4.8*
COc1ccc(CNc2ccccc2-c2nc3ccccc3[nH]2)cc1	-0.39
CCCNC(=O)c1nn2c(c1Cl)NC(c1cccs1)CC2C(F)(F)F (centres undefined)	2.1
COCCCn1c(SCC(=O)NNC(=O)C(Cl)Cl)nnc1-c1ccc(C(C)(C)C)cc1	-2.2
Cc1c(S(=O)(=O)Nc2ccc3c(c2)OCCO3)sc2ccc(Cl)cc12	0.83
Cc1ccc(S(=O)(=O)n2nc(-c3ccc(Cl)cc3)nc2N)cc1	3.2*
CCCOC(=O)COc1ccc2c(=O)c(Oc3cc(C)c(Cl)c(C)c3)coc2c1	-0.45
O=C(NCc1ccc(Cl)cc1)c1nn2c(C(F)(F)F)cc(-c3ccco3)nc2c1Cl	4.2*
O=C(OCCN1CCOCC1)C1c2ccccc2Oc2ccccc21	-0.77
CCn1c(=S)ccc2ccccc21	-0.12
CC(C)(C)c1ccc(NC(=O)Oc2ccccc2N2CCOCC2)cc1	-0.14
O=C1C2ON(c3ccccc3)C(c3ccco3)C2C(=O)N1Cc1ccccc1 (centres undefined)	4.1*
CCCCc1c(O)nc2sc3ccccc3n2c1=O	0.25

Screens (PubChem BioAssay)
